Measured values reported in PubChem BioAssay.
For some assays here: Results with a measured potency or affinity are listed apart. Calls of active or inactive are those of the source.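 Rule for the calls, unless noted: active = hit in primary screen, with calcium signal over 5 SD above buffer well mean in both duplicates; inactive = the rest.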

How the values were obtained:
[1] = system: TRPC4 beta (transient receptor potential cation channel C4), mouse; experiment: TRPC4 cation channel opening, retest – cell-based, Fluo4 calcium, HEK293 TRPC4beta/mu-opioid, duplicates, 10 µM, confirmation (AID 2426;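 active = fluorescence ratio normalized to control raised more than 50% in primary screen plus both repeat runs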;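 for activation: percent rise of integrated ratio over buffer wells lacking compound which define 0%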); conditions: Fluo4 calcium fluorescence, at 10 µM; stronger effect = higher value
[2] = system: transient receptor potential cation channel C4 beta (TRPC4), mouse; experiment: TRPC4 cation channel opening, second retest – cell-based, second round, Fluo4, HEK293 TRPC4beta/mu-opioid, 1 µM, confirmation (AID 2461;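 active = primary screen active and over 50% activation in each of two duplicate runs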;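 for activation: 0% = wells without test compound as baseline of integrated fluorescence ratio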); conditions: Fluo4 calcium fluorescence, at 1 µM; stronger effect = higher value
[3] = system: TRPC4 (transient receptor potential cation channel C4 beta), mouse; experiment: potentiation of DAMGO EC20 TRPC4 response – cell-based, second round, Fluo-4, HEK293 TRPC4beta/mu-opioid, 1 µM, confirmation (AID 2554;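 active = primary screen hit whose fluorescence ratio, in both repeats, exceeds the weak agonist control mean by 3 SD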); conditions: DAMGO EC20, Fluo-4 calcium flux, at 1 µM; stronger effect = higher value
[4] = system: TRPC4 beta (transient receptor potential cation channel C4), mouse; experiment: potentiation of DAMGO EC20 TRPC4 response – cell-based, Fluo-4, HEK293 TRPC4beta/mu-opioid, confirmation (AID 2555;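 active = primary screen hit whose calcium fluorescence ratio, in both repeats, exceeds the weak agonist control mean by 3 SD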); conditions: DAMGO EC20, Fluo-4 calcium flux, at 10 µM; stronger effect = higher value
[5] = biological target: Short transient receptor potential channel 4 (Mus musculus) (UniProt Q9QUQ5); experiment: blockers of DAMGO-evoked TRPC4 calcium flux – cell-based, Fluo4, HEK293 TRPC4beta/mu-opioid, confirmation (AID 2636;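 active = calcium signal cut by more than 3 SD below the full-agonist control yet still positive, in both repeats and the earlier primary screen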); conditions: at 10 µM; stronger effect = higher value
Chain of Short transient receptor potential channel 4 (Mus musculus) (Q9QUQ5 whole entry, looked up): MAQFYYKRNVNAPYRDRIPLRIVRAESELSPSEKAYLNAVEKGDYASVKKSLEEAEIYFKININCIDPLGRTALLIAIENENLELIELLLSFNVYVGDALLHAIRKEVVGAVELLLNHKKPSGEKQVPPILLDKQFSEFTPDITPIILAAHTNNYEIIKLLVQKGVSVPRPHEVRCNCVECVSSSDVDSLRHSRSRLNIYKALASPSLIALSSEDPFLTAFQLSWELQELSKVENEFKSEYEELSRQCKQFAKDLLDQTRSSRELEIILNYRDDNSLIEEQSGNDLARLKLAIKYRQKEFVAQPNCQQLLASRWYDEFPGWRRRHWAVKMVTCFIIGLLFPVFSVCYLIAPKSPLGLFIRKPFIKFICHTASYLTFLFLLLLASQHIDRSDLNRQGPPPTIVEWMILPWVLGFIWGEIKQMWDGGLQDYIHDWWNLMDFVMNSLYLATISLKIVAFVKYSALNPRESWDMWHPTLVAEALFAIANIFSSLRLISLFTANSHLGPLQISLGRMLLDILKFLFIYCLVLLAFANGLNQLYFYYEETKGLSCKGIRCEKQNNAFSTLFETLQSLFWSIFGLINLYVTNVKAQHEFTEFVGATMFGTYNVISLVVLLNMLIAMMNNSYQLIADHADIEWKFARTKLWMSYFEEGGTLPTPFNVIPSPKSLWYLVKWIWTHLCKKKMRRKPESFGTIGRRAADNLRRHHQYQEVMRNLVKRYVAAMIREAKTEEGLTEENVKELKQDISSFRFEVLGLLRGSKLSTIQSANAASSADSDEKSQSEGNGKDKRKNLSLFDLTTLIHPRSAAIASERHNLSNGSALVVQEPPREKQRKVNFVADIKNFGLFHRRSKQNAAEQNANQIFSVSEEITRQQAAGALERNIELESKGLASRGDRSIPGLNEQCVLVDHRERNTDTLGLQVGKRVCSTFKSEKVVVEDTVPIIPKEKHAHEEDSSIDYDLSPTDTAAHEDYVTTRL

[6] = biological target: Short transient receptor potential channel 4 (Mus musculus) (UniProt Q9QUQ5); experiment: blockers of DAMGO-evoked TRPC4 calcium flux – cell-based, second round, Fluo4, HEK293 TRPC4beta/mu-opioid, 1 µM, confirmation (AID 2637;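 active = calcium signal ratio cut to more than 3 SD under the fully stimulated control mean yet still positive, in both repeats and the primary screen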); conditions: at 1 µM; stronger effect = higher value
[7] = biological target: Short transient receptor potential channel 4 (Mus musculus) (UniProt Q9QUQ5); experiment: potentiation of DAMGO-evoked TRPC4 calcium signal – cell-based, HEK293 TRPC4/mu-opioid, Fluo-4 calcium, EC20 DAMGO, dose response (AID 434941;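 active = earlier screen potentiator hit that boosts the TRPC4 ion channel at some dose, with a dose response; inactive = no potentiation, no dose response, or not a prior hit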;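 note: calcium entry triggered by an EC20 dose of DAMGO at the co-expressed mu-opioid receptor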)
[8] = biological target: Short transient receptor potential channel 4 (Mus musculus) (UniProt Q9QUQ5); experiment: block of DAMGO-driven TRPC4 calcium entry – cell-based, HEK293 TRPC4/mu-opioid, Fluo-4 calcium, dose response (AID 434942;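 active = primary screen inhibitor hit that blocks the TRPC4 channel at some tested dose, yielding a dose curve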)
[9] = biological target: Short transient receptor potential channel 6 (Mus musculus) (UniProt Q61143); experiment: TRPC6 blockade by TRPC4 inhibitor hits – cell-based, HEK293, membrane potential dye, duplicate, selectivity assay for TRPC4 inhibitor project, confirmation (AID 434948;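 active = active in primary screen and both duplicates, each dropping signal beyond three positive-control SD with fluorescence still positive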); conditions: HEK293 TRPC6, membrane potential dye fluorescence, at 10 µM, stimulated with maximal-effect acetylcholine; stronger effect = higher value
Chain of Short transient receptor potential channel 6 (Mus musculus) (Q61143 whole entry, looked up): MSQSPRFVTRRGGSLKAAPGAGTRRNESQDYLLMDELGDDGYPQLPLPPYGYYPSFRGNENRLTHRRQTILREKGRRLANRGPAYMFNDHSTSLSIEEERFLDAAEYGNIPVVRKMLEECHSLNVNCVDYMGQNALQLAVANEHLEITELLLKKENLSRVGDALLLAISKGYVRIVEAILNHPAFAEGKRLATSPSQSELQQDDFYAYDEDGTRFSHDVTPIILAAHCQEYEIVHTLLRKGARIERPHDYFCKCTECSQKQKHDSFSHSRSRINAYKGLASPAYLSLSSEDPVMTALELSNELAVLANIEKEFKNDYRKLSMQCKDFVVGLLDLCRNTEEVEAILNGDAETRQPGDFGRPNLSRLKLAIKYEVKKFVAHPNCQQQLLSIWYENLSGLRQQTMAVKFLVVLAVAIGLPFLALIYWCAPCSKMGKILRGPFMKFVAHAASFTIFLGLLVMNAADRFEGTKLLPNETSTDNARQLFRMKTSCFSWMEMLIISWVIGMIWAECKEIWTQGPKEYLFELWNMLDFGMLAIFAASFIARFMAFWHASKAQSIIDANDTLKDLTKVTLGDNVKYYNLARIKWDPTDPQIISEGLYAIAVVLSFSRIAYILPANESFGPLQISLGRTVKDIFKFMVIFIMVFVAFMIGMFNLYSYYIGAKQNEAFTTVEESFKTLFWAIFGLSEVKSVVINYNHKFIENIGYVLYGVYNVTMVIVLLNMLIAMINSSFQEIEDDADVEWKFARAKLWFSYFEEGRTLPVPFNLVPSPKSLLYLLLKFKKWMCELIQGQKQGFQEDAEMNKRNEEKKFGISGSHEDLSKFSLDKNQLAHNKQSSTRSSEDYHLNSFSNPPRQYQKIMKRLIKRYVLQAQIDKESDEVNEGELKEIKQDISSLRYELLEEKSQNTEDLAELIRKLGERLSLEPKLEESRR

[10] = biological target: Short transient receptor potential channel 6 (Mus musculus) (UniProt Q61143); experiment: TRPC6 opening by TRPC4 activator hits – cell-based, HEK293, membrane potential dye, duplicate, selectivity assay for TRPC4 activator project, confirmation (AID 434950;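 active = membrane potential signal rise above negative control mean plus 3 SD in both duplicates, also active in the earlier TRPC4 screen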;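 for activation: 0% = buffer only wells and 100% = acetylcholine maximal-effect wells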); conditions: HEK293 TRPC6, membrane potential fluorescence, at 10 µM; activation: stronger effect = higher value; outcome: activation
[11] = biological target: Short transient receptor potential channel 6 (Mus musculus) (UniProt Q61143); experiment: positive modulators of mouse TRPC6 channel – HEK293 cells, membrane potential dye, duplicate, selectivity assay for TRPC4 potentiator project, confirmation (AID 434952;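 active = compound raising the membrane signal above positive-control mean plus 3 SD in both repeats, and a primary screen hit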); conditions: HEK293 TRPC6, membrane potential dye fluorescence, at 10 µM, maximal acetylcholine added after compound; stronger effect = higher value
[12] = biological target: Short transient receptor potential channel 4 (Mus musculus) (UniProt Q9QUQ5); experiment: calcium flux activators in TRPC4/5HT1a cells, counter-screen for TRPC4 activator project, cell-based, second counter screen, HEK293 TRPC4/5HT1a, Fluo-4 (AID 434977;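 active = calcium signal rise above buffer-control mean plus 5 SD in both duplicates, and also a hit in the primary screen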;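 for activation: plate controls were assay buffer for no effect and maximal serotonin response for full effect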); conditions: Fluo-4 calcium flux, at 10 µM; stronger effect = higher value
[13] = serotonin-gated TRPC4 signal block – cell-based, second counter screen, HEK293 TRPC4/5HT1a, Fluo-4, counter-screen for TRPC4 inhibitor project, confirmation (AID 434978;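 active = primary screen active whose calcium signal fell more than 3 SD beyond the full-serotonin control mean in both duplicate plates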;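 note: serotonin given first at submaximal then at maximal dose after compound preincubation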); conditions: Fluo-4 calcium flux, at 10 µM, serotonin added to trigger calcium flux; stronger effect = higher value
[14] = system: TRPC4 (mouse), co-expressed with 5HT1a in HEK293; experiment: enhancement of serotonin-evoked TRPC4 response – cell-based, second counter screen, HEK293 TRPC4/5HT1a, Fluo-4, counter-screen for TRPC4 potentiator project, confirmation (AID 434979;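 active = signal rise over 3 SD above mean of control wells given weak agonist, in both repeats and first screen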); conditions: Fluo-4 calcium flux, at 10 µM, serotonin added at its EC20 dose; stronger effect = higher value
[15] = nonspecific calcium rise without TRPC4 – cell-based, HEK293 mu-opioid receptor line, counter-screen for TRPC4 activator project, confirmation (AID 449723); conditions: HEK293 mu-opioid cells, Fluo-4 calcium fluorescence, at 10 µM; stronger effect = higher value;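 note: counter screen cells carry the mu-opioid receptor alone and lack TRPC4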
[16] = nonspecific potentiation of DAMGO calcium response – cell-based, HEK293 mu-opioid receptor line, counter-screen for TRPC4 allosteric potentiator project, confirmation (AID 449724;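 active = calcium signal rise more than 3 SD above the low-dose agonist control mean, in both duplicate plates and the primary screen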); conditions: HEK293 mu-opioid receptor cells, Fluo-4 calcium flux, at 10 µM, compound added before EC20 DAMGO stimulus; stronger effect = higher value
[17] = nonspecific flux increase, KCNQ1-free cells – parental CHO cells, counter-screen for KCNQ1 potentiator project (AID 493006;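 active = duplicate-averaged activation above buffer control mean plus 5 SD of those controls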;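 for activation: fluorescence ratio of max minus min over baseline after K+ and Tl+ depolarization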); conditions: parental CHO-K1 cells, FluxOR thallium flux, at 10 µM; stronger effect = higher value
[18] = biological target: Potassium voltage-gated channel subfamily KQT member 1 (Homo sapiens) (UniProt P51787); experiment: enhancement of KCNQ1 channel thallium flux – FluxOR thallium flux, CHO cells, duplicates, confirmation (AID 493007;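 active = potentiation averaged over duplicate wells exceeding buffer-only control mean by more than 3 SD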;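 for outcome: cells depolarized by a potassium plus thallium sulfate stimulus after compound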;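 for potentiation: 0% = buffer-only wells and 100% = R-L3 activator control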); conditions: KCNQ1 cell line, FluxOR thallium flux fluorescence, at 10 µM; stronger effect = higher value, % of reference activator effect, buffer zero
Chain of Potassium voltage-gated channel subfamily KQT member 1 (Homo sapiens) (P51787 whole entry, looked up): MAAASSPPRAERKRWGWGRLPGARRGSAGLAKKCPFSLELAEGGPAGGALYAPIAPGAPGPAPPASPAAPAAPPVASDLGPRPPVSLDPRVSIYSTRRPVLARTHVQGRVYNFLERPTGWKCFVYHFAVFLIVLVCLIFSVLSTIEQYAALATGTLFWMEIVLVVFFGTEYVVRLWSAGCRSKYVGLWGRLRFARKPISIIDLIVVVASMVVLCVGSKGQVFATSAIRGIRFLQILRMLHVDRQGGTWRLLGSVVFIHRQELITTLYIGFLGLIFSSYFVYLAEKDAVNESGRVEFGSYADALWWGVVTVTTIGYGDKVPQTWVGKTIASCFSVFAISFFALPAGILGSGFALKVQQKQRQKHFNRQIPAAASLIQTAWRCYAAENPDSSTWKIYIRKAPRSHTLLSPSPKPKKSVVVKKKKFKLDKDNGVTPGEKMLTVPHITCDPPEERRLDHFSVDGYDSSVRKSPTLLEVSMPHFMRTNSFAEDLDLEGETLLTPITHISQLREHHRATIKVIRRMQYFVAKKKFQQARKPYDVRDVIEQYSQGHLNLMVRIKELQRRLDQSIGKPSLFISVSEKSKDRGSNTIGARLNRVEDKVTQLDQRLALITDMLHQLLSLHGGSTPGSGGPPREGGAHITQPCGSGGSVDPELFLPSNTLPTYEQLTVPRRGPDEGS

[19] = biological target: Potassium voltage-gated channel subfamily KQT member 2 (Rattus norvegicus) (UniProt O88943); experiment: KCNQ2 thallium flux enhancement – KCNQ2-CHO-K1 cells, selectivity assay for KCNQ1 potentiator project (AID 493009;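 active = mean duplicate potentiation above the buffer control mean plus 5 SD of buffer wells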;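 note: assay conditions were tuned for KCNQ1 rather than KCNQ2 modulators; signal is max minus min fluorescence divided by baseline after thallium stimulus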); conditions: FluxOR thallium flux fluorescence, at 10 µM; stronger effect = higher value, scaled: buffer 0, activator control 100
Chain of Potassium voltage-gated channel subfamily KQT member 2 (Rattus norvegicus) (O88943 whole entry, looked up): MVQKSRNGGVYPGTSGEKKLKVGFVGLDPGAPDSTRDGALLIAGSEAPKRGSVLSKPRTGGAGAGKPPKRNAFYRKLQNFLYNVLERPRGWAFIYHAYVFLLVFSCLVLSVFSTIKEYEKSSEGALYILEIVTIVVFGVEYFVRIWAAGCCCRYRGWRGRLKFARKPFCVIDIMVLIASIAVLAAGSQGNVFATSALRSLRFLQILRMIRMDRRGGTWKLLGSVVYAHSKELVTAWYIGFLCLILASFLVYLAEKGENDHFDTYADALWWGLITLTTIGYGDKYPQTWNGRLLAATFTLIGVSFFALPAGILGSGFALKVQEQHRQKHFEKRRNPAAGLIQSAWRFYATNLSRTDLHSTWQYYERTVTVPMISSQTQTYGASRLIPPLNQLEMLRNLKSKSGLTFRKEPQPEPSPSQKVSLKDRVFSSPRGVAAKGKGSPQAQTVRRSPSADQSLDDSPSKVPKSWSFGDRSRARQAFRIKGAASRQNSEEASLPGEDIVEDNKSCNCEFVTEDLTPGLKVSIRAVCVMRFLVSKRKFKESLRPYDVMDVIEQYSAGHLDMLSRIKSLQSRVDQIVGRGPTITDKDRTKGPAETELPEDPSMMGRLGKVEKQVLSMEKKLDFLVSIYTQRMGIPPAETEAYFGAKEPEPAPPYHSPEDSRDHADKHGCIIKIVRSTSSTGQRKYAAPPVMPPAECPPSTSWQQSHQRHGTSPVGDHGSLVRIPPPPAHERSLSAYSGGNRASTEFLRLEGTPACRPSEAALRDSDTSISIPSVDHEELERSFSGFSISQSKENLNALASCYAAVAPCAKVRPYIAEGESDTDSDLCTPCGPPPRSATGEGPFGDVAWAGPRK

[20] = biological target: Potassium voltage-gated channel subfamily KQT member 1 (Homo sapiens) (UniProt P51787); experiment: KCNQ1 activators by electrophysiology – IonWorks patch clamp, KCNQ1-CHO cells, orthogonal assay for KCNQ1 potentiator project, confirmation (AID 493184;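 active = current rise at least 3 SD above the untreated control mean in each of two repeat wells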); conditions: automated patch clamp current, at 10 µM; stronger effect = higher value

CC(c1cccnc1)N(CCN(C)C)C(=O)Nc1ccc(Cl)c(Cl)c1 (stereo not drawn)
active: activation [10] 34%
inactive: outcome [1] | outcome [2] | outcome [3] | outcome [4] | outcome [5] | outcome [6] | outcome [7] | outcome [8] | outcome [9] | outcome [11] | outcome [12] | outcome [13] | outcome [14] | outcome [15] | outcome [16]

CCOC(=O)C1=NN(C(=O)c2ccc(C)cc2)C(O)(c2ccc(Cl)cc2)C1 (stereo not drawn)
inactive: outcome [2] | outcome [3] | outcome [4] | outcome [5] | outcome [6] | outcome [7] | outcome [8] | outcome [9] | outcome [11] | outcome [13] | outcome [14] | outcome [16] | outcome [20]
active: activation [1] 98% | activation [10] 217% | activation [12] 66.4% | activation [15] 37.9% | activation [17] 630% | potentiation [18] 336% | potentiation [19] 655%

O=C(O)c1ccc(-c2ccc(/C=c3/sc4nc5ccccc5n4c3=O)o2)cc1Cl
active: potentiation [4] 10% | activation [10] 218% | potentiation, percent of control [11] 166% | activation [12] 46.3% | activation [15] 40.9%
inactive: outcome [1] | outcome [2] | outcome [3] | outcome [5] | outcome [6] | outcome [7] | outcome [8] | outcome [9] | outcome [13] | outcome [14] | outcome [16]

COc1ccc(C(CNC(=O)CN2C(=O)NC3(CCCC3)C2=O)N(C)C)cc1 (stereo not drawn)
inactive: outcome [2] | outcome [3] | outcome [4] | outcome [5] | outcome [6] | outcome [7] | outcome [8] | outcome [9] | outcome [10] | outcome [11] | outcome [12] | outcome [13] | outcome [14] | outcome [15] | outcome [16]
active: activation [1] 121%

Cc1cccc(C(=O)NNC(=S)NC(=O)c2cccs2)c1
inactive: outcome [2] | outcome [3] | outcome [4] | outcome [5] | outcome [6] | outcome [7] | outcome [8] | outcome [9] | outcome [10] | outcome [11] | outcome [13] | outcome [14] | outcome [16] | outcome [20]
active: activation [1] 158% | activation [12] 124% | activation [15] 36.4% | activation [17] 142% | potentiation [18] 91% | potentiation [19] 226%

COC(=O)C1=C(C)N(Cc2ccccc2)C(=NCCc2ccccn2)N[C@H]1c1cccc(F)c1
active: activation [1] 109% | activation [10] 77% | activation [12] 44.2%
inactive: outcome [2] | outcome [3] | outcome [4] | outcome [5] | outcome [6] | outcome [7] | outcome [8] | outcome [9] | outcome [11] | outcome [13] | outcome [14] | outcome [15] | outcome [16]

Cc1ccn2cc(CCNC(=O)C3CC=CCC3C(=O)O)nc2c1 (stereo not drawn)
active: activation [1] 135% | activation [12] 59.9%
inactive: outcome [2] | outcome [3] | outcome [4] | outcome [5] | outcome [6] | outcome [7] | outcome [8] | outcome [9] | outcome [10] | outcome [11] | outcome [13] | outcome [14] | outcome [15] | outcome [16]

OCCN1CCN(Cc2cc(Br)cc(Br)c2O)CC1
active: activation [1] 199% | activation [2] 170% | activation [10] 32% | activation [12] 85.4%
inactive: outcome [3] | outcome [4] | outcome [5] | outcome [6] | outcome [7] | outcome [8] | outcome [9] | outcome [11] | outcome [13] | outcome [14] | outcome [15] | outcome [16] | outcome [17] | outcome [18] | outcome [19] | outcome [20]

CCN(c1ccccc1)S(=O)(=O)c1ccc(C(=O)N(CCCN(C)C)c2nc3cc4c(cc3s2)OCO4)cc1
active: activation [1] 99%
inactive: outcome [2] | outcome [3] | outcome [4] | outcome [5] | outcome [6] | outcome [7] | outcome [8] | outcome [9] | outcome [10] | outcome [11] | outcome [12] | outcome [13] | outcome [14] | outcome [15] | outcome [16]

Cc1ccc(NS(=O)(=O)c2ccc(C(=O)N3CC(C)CC(C)C3)cc2)cc1 (stereo not drawn)
active: activation [1] 103% | activation [10] 65.5% | activation [12] 43.8% | activation [15] 25.6% | activation [17] 138%
inactive: outcome [2] | outcome [3] | outcome [4] | outcome [5] | outcome [6] | outcome [7] | outcome [8] | outcome [9] | outcome [11] | outcome [13] | outcome [14] | outcome [16] | outcome [18] | outcome [19] | outcome [20]

CC(=O)Nc1ccc(CN2CCCC(C(=O)c3ccc(C(F)(F)F)cc3)C2)cc1 (stereo not drawn)
active: activation [1] 358% | activation [2] 86% | activation [10] 37.5% | activation [12] 40.5%
inactive: outcome [3] | outcome [4] | outcome [5] | outcome [6] | outcome [7] | outcome [8] | outcome [9] | outcome [11] | outcome [13] | outcome [14] | outcome [15] | outcome [16]

CCCOc1ccc(C(=O)NC(=S)NNC(=O)c2c(-c3ccccc3)noc2C)cc1
active: activation [1] 107% | activation [12] 92.6% | activation [15] 39.4% | potentiation [18] 28.5%
inactive: outcome [2] | outcome [3] | outcome [4] | outcome [5] | outcome [6] | outcome [7] | outcome [8] | outcome [9] | outcome [10] | outcome [11] | outcome [13] | outcome [14] | outcome [16] | outcome [17] | outcome [19] | outcome [20]

Cc1ccc(C)c(OCCCCn2ccnc2)c1
inactive: outcome [2] | outcome [3] | outcome [4] | outcome [5] | outcome [6] | outcome [7] | outcome [8] | outcome [9] | outcome [11] | outcome [13] | outcome [14] | outcome [15] | outcome [16]
active: activation [1] 111% | activation [10] 58.5% | activation [12] 14.7%

CCCOc1ccc(C(=O)NNC(=S)NC(=O)c2cccs2)cc1
inactive: outcome [2] | outcome [3] | outcome [4] | outcome [5] | outcome [6] | outcome [7] | outcome [8] | outcome [9] | outcome [10] | outcome [11] | outcome [13] | outcome [14] | outcome [16] | outcome [20]
active: activation [1] 104% | activation [12] 71.2% | activation [15] 22.6% | activation [17] 139% | potentiation [18] 135% | potentiation [19] 275%
